From PubChem BioAssay (NCI)
About 79,000 compounds went through this panel and 15% of them were active in at least one assay; those are over-represented in the sample as a whole. Activity calls are given as the source filed them. Rule as the data show it: active = growth inhibition above about 70%; inactive = the rest.

Tests used:
[1] = NCI Yeast Anticancer Drug Screen. Data for the rad50 strain (AID 155);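 also: 0% = growth of vehicle-only cultures of the same strain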; details: S. cerevisiae rad50 strain growth inhibition; at 50.0 µM; active compounds read high
Outline: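 Inhibition values express reduced yeast growth in compound-treated cultures relative to vehicle-treated controls.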

[2] = NCI Yeast Anticancer Drug Screen. Data for the mec2-1 strain (AID 157); details: S. cerevisiae mec2-1 strain, at 50.0 µM, active compounds read high
Outline: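 Test agents were screened against the mec2-1 yeast strain, with defined DNA repair or cell cycle alteration. Growth was scored as inhibition against vehicle-only controls.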

[3] = NCI Yeast Anticancer Drug Screen. Data for the sgs1 mgt1 strain (AID 161);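 also: 0% = growth of cultures given vehicle only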; details: S. cerevisiae sgs1 mgt1 strain, at 50.0 µM, active compounds read high
Outline: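 Inhibition of yeast growth, normalised to vehicle-treated controls, is reported for a strain bearing genetic alterations in DNA damage repair.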

[4] = NCI Yeast Anticancer Drug Screen. Data for the cln2 rad14 strain (AID 165);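 also: 0% = growth equal to vehicle treated cultures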; details: S. cerevisiae cln2 rad14 strain, at 50.0 µM, active compounds read high
Outline: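 Growth of compound-exposed yeast (cln2 rad14 genotype) measured and expressed as inhibition relative to vehicle.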

[5] = NCI Yeast Anticancer Drug Screen. Data for the bub3 strain (AID 167); details: S. cerevisiae bub3 mutant strain, at 50.0 µM, active compounds read high
Outline: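 Steps: expose the mutant yeast strain to compound; grow alongside vehicle-treated cultures; measure growth; express inhibition against the vehicle cultures.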

[6] = NCI Yeast Anticancer Drug Screen. Data for the mlh1 rad18 strain (AID 175); details: S. cerevisiae mlh1 rad18 strain growth inhibition; at 50.0 µM; active compounds read high
Outline: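 In this whole-cell yeast screen, a strain with altered DNA damage repair is challenged with compound, and its growth is measured against matched vehicle-treated controls.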

Measured: growth inhibition

CC(=O)N=C1N(/C=C2\C(=O)Oc3ccccc3C2=O)C(=O)/C(=C/c2ccc(OC(C)=O)cc2)N1C
inactive: [1] -9.55% | [2] -17% | [3] -14.9% | [4] 12.9% | [5] 1.05% | [6] 0.75%

O=C1CCCCCCCC(=O)Nc2ccc3nc4ccccc4c(c3c2)SCCCCCCCCCSc2c3ccccc3nc3ccc(cc23)N1
inactive: [1] 27.7% | [2] -13.2% | [3] -6.75% | [4] -13.2% | [5] -6.5% | [6] 4.2%

CS/C(c1ccccc1)=[N+](/C)[O-]
inactive: [1] 42.6% | [2] 16.5% | [3] 17.3% | [4] -1% | [5] 24.6% | [6] 25.6%

Cc1[nH]c(=O)[nH]c(=O)c1/C=C/C(=O)NC(CO)CS(=O)CS(C)=O (stereo unspecified)
inactive: [1] 3.85% | [2] -11.2% | [3] 9.75% | [4] 13.1% | [5] 5.6% | [6] -10.4%

CCCCSc1ccc2n(C)c(-c3ccc(/C=N\NC(=O)c4ccc(C(=O)N/N=C\c5ccc(-c6c[n+]7cc(SCCCC)ccc7n6C)cc5)cc4)cc3)c[n+]2c1
inactive: [1] -15.8% | [2] -14.7% | [3] -17.9% | [4] -8.45% | [5] -7.1% | [6] -1.65%

COC(=O)n1sc(SC)nc1=N
inactive: [1] 3.75% | [2] -3.95% | [3] -8.9% | [4] -14.3% | [5] -17.1% | [6] 3.55%

Cc1cc2ccccc2[nH]1
inactive: [1] 33.9% | [2] -15.3% | [3] -3.65% | [4] 3.1% | [5] 2.75% | [6] 10%

OCCCSc1ccccc1SCCCO
inactive: [1] -1.4% | [2] -2.45% | [3] 3.5% | [4] -1.7% | [5] 3.75% | [6] 5.1%

c1coc(C2SCSCS2)c1
inactive: [1] 0.35% | [2] 5.8% | [3] -6.7% | [4] -13.5% | [5] -8.2% | [6] -4.2%

COc1nc2[nH]c(C)cc(=O)c2c2ccccc12
inactive: [1] 16.4% | [2] 14.8% | [3] 1.45% | [4] -26.8% | [5] -7% | [6] 2.8%

CCOC(=O)C(C(=O)OCC)=C1c2ccccc2Oc2ccccc21
inactive: [1] 39.1% | [2] 8% | [3] 14.7% | [4] -17.6% | [5] 33.5% | [6] 46%

Nc1cccc(S(N)(=O)=O)c1
inactive: [1] 10.4% | [2] -5.65% | [3] -0.85% | [4] -40% | [5] 12.2% | [6] 1.4%

O=[N+]([O-])c1ccc(N=Cc2ccccc2O)cc1
inactive: [1] -19.7% | [2] -8.05% | [3] -23.6% | [4] 4.3% | [5] 8.05% | [6] -6.9%

CNC(=S)N(C)c1ccccc1
inactive: [1] 0.6% | [2] -9.85% | [3] -15.9% | [4] -57.4% | [5] 8.05% | [6] -23.3%

COC(=O)/C(C=Nc1ccccc1)=C(/C)O
inactive: [1] 7.35% | [2] 5.1% | [3] 9% | [4] -29.2% | [5] 11.4% | [6] -1.2%

O=C(O)CCN(CCC(=O)O)S(=O)(=O)c1ccccc1
inactive: [1] -4.55% | [2] -43.4% | [3] -4.65% | [4] -103% | [5] -17.6% | [6] 22.9%

O=[N+]([O-])c1ccc(-c2ccccc2-c2ccccc2)cc1
inactive: [1] 3.9% | [2] -2.8% | [3] 8.25% | [4] -38.1% | [5] 3.5% | [6] -22.9%

COC1CC(NC(C)=O)C2OC(c3ccccc3)OCC2O1 (stereo unspecified)
inactive: [1] 4.35% | [2] 11.2% | [3] -10.2% | [4] 6.1% | [5] -3.45% | [6] 4.45%

C[n+]1nc2ccccc2c(=Nc2ccccc2[N+](=O)[O-])[n-]1
inactive: [1] 10.3% | [2] -2.35% | [3] 22.7% | [4] 14.1% | [5] 8.5% | [6] -1.65%

CC(=O)Oc1ccccc1[C@H]1CC(=O)C[C@H](c2ccccc2OC(C)=O)C12C(=O)c1ccccc1C2=O
inactive: [1] -12.8% | [2] -18.4% | [3] -7.55% | [4] 30.1% | [5] -17.4% | [6] 9.3%

C(=N/OC(c1ccccc1)(c1ccccc1)c1ccccc1)/c1ccccc1
inactive: [1] 13.7% | [2] 24.2% | [3] 6.2% | [4] 7.8% | [5] 15.8% | [6] 6.45%

CSCCNC(=O)CS(=O)(=O)c1ccc(C)cc1
inactive: [1] 3.35% | [2] -11.4% | [3] 5.25% | [4] 20.2% | [5] 7.95% | [6] 17.4%

CN(C)c1c2c(oc(=O)c1Cl)-c1ccccc1OCC2
inactive: [1] -14.3% | [2] -12.8% | [3] -10.4% | [4] -4.85% | [5] -19.1% | [6] -17.6%

CC[n+]1c(/C=C\N(C(C)=O)c2ccccc2)oc2ccccc21
inactive: [1] -20.6% | [2] -25.3% | [3] -9.3% | [4] -0.7% | [5] 6.2% | [6] -7.8%

Cc1ccc(-n2ncc3c(N)ncnc32)cc1
inactive: [1] 10.2% | [2] 12.4% | [3] 2.6% | [4] -19% | [5] -7.8% | [6] -14.2%

O=C(O)c1cc(=O)c2ccccc2[nH]1
inactive: [1] 4.45% | [2] 8.4% | [3] 1.35% | [4] 6.5% | [5] 8.2% | [6] 17.9%

CC(C)(C)c1ccc(P(=O)(O)C(C)(C)C)cc1
inactive: [1] -9.5% | [2] 5.9% | [3] -15.5% | [4] 35% | [5] 4.15% | [6] 6.95%

COC(=O)C(CC(=O)[C@H]1CC[C@H]2[C@@H]3CC[C@H]4C[C@@H](OC(C)=O)CC[C@]4(C)[C@H]3CC[C@]12C)OC(C)=O (stereo partly specified)
inactive: [1] 51.5% | [2] 40.9% | [3] 57.5% | [4] 53% | [5] -2.7% | [6] 44.2%

CC(=O)/C(C)=C\C1C(C)=CCCC1(C)C (stereo unspecified)
inactive: [1] -4.5% | [2] -33.4% | [3] -27.8% | [4] -23.3% | [5] -14.8% | [6] -5.85%

CCOc1cc2c(cc1O)CC[C@@H]1[C@@H]2CC[C@]2(C)C(N)CC[C@@H]12 (stereo partly specified)
inactive: [1] -0.95% | [2] 5.85% | [3] -18.2% | [4] -33.1% | [5] -20.1% | [6] -8.8%

CC(C)(C)OC(=O)CN1C(=O)CCC1=O
inactive: [1] 6.25% | [2] 8.65% | [3] 20.2% | [4] -26.1% | [5] 4.45% | [6] -5.15%

Cn1c(=O)c2c(=O)n3ccccc3nc2n(C)c1=O
inactive: [1] 48% | [2] 48% | [4] 68.4% | [5] 62.9% | [6] 69.4%
active: [3] 72.1%

COc1cccc(N2C(=O)CC(=P(c3ccccc3)(c3ccccc3)c3ccccc3)C2=O)c1
inactive: [1] 40% | [2] 20.6% | [3] 23.9% | [4] -21.7% | [5] -7.9% | [6] 13.4%

CCOC(=O)C1(C(=O)OCC)CSC1
inactive: [1] -16.6% | [2] -5.45% | [3] -17.1% | [4] 3.85% | [5] -17.8% | [6] -22.3%

CCOC(=O)NC(C(=O)OCC)(N1CCN(c2cc3c(cc2F)c(=O)c(C(=O)O)cn3CC)CC1)C(F)(F)F (stereo unspecified)
inactive: [1] -10.5% | [2] -25.2% | [3] -11.1% | [4] -24.4% | [5] -7.55% | [6] -5.05%

O=S(=O)(N=N/C=C1\C=CC=CN1O)c1cccs1
inactive: [1] -12.1% | [2] 6.3% | [3] -8.25% | [4] -1.15% | [5] -26.4% | [6] -21.1%

Clc1ccc(N=Nc2ccccc2)cc1
inactive: [1] -2.45% | [2] 12.3% | [3] 4.4% | [4] -14.7% | [5] 1.7% | [6] 5.25%

Cn1c(=O)c2ccccc2[n+]2c(-c3cccc([N+](=O)[O-])c3)csc12
inactive: [1] -3.9% | [2] -15.3% | [3] 41.5% | [4] 25.6% | [5] -8.85% | [6] -9%

Cc1c([N+](=O)[O-])cc(C(C)(C)C)c(OC(=O)Nc2ccc(Cl)cc2)c1[N+](=O)[O-]
inactive: [1] 41.4% | [2] 63.7% | [3] 65.7% | [4] 52.2% | [5] 27.6% | [6] 69%

CCCCCCC1CCC(=O)CC1
inactive: [1] 31.9% | [2] 4.3% | [3] -14.6% | [4] -10.1% | [5] -7.3% | [6] 34.5%

ClC(Cl)C1OCCCO1
inactive: [1] -32.4% | [2] -17.4% | [3] -23.2% | [4] -41.1% | [5] 12.2% | [6] -8.25%
